Experiment [1] can be described thus: wild-type E. coli growth inhibition versus h38 humanized strain – h38 mutant RFP, wild-type GFP, cherry-pick, dose response (AID 977622). Conditions: activity change: E. coli mixed culture, total growth OD600 at 50 uM, at 50 µM.
Experiment [2] deals with E. coli h38 humanized mutant ribosome RFP fluorescence, mixed culture, 24 h. Described as above. As to conditions: h38 mutant RFP at 50 uM; at 50 µM.

In all, about 1,900 compounds went through this assay and fewer than 10 were called active. Inconclusive results (about 39%) are left out.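 The calls were made as follows: active = Green signal of the normal strain falls at least twice as much as red signal of the resistant mutant, with overall culture growth loss under a set limit; inconclusive = no clear call, values can overlap the other calls; inactive = the rest.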 The list is a sample of the results.

`COCc1[nH]nc2c1C(c1ccc3c(c1)OCO3)N(c1ccc(OC)cc1)C2=O` (centres undefined): in experiment [1], the activity change was found to be 1.74% and the compound was classed as inactive.
For `O=C(c1cc(COc2ccc(F)cc2F)on1)N1CCCC(c2ccccc2)C1` (centres undefined), in experiment [1], the activity change turned out to be 5.17% and the call was inactive. For the same compound, the activity change in experiment [2] is -5.01%.
On the same counts, the results for `CCOC(=O)Cc1csc(SCC(=O)Nc2cc(C)ccc2OC)n1` are -33.1%, “inactive” and 38.6%.
For `CC(=O)Nc1cccc(OCc2ccc([N+](=O)[O-])cc2)c1`, in that order: -10.5%, “inactive” and -23.9%.
For `CC(CCc1ccccc1)NC(=O)CNC(=O)COc1ccccc1` (centres undefined), in that order: -14.6%, “inactive” and 9.58%.
For `O=S(=O)(NOCc1ccc(Cl)cc1)c1ccc(Cl)cc1`, the activity change in experiment [1] is -42.8%; in experiment [2] it was -52%. The result in experiment [1] was inactive.
For `O=C(c1cccc2ccccc12)C1CCCN(C(=O)CCc2cnccn2)C1` (centres undefined), in that order: -12%, -5.75% and “inactive”.
As to `C[C@@H]1CN([C@@H](C)CO)C(=O)c2cc(NC(=O)Nc3cccc4ccccc34)ccc2O[C@@H](C)CCCCO[C@H]1CN(C)C`, in experiment [1], the activity change is -2.41% and the outcome was inactive. Further, the activity change in experiment [2] was -18%.
`C[C@]12C(=O)N(c3ccc(F)cc3)C(=O)N1[C@@H]1c3ccccc3OC[C@@H]1[C@H]2c1ccccc1`: in experiment [1], the activity change was -20.2% and the compound was classed as inactive. For the same compound, the activity change in experiment [2] was -13.6%.
`O=C(O)c1cccc2c1-c1ccc([N+](=O)[O-])cc1C2=O`: in experiment [1], the activity change is -0.103% and the compound was called inactive. In experiment [2], the activity change is -6.27%.
On the same counts, the results for `COc1ccc([C@H]2C[C@H](O)C[C@@H](CCn3cc(-c4ccccc4)nn3)O2)cc1` are -21.6%, “inactive” and 19.3%.
For `O=C(Nc1ccc(F)cc1)N1CCCCN2[C@@H](CO)[C@H](c3ccc(-c4ccncc4)cc3)[C@@H]2C1`, in that order: 12%, “inactive” and -0.029%.
For `Cc1ccccc1S(=O)(=O)N1C[C@H]2CON(C)[C@H]2C[C@H]1c1cccc(-c2ccc(C#N)cc2)c1`, in that order: -28.1%, “inactive” and -10.7%.
Take `CC(=O)Nc1cccc(OCCCOc2cccc([N+](=O)[O-])c2)c1`: in experiment [1], the activity change is -16.8% and the result was inactive. The activity change in experiment [2] turned out to be 44.4%.
For `Nc1[nH]c(C(=O)c2ccccc2)c(-c2ccc3c(c2)OCO3)c1C(=O)NCCc1c[nH]c2ccccc12`, in that order: -18.1%, “inactive” and -20.2%.
For `Cc1ccc2nc(-c3ccc(Cl)cc3)c(Cc3ccccc3C(F)(F)F)n2c1`, in that order: -10.5%, “inactive” and 37.7%.
On to `CC(C)n1nnnc1C1c2ccccc2C(=O)N1CCOc1ccccc1` (centres undefined), for which, in experiment [1], the activity change is -14.1% and the call was inactive. Further, the activity change in experiment [2] was -9.39%.
For `Cc1occc1-c1nnc(SCC(=O)Nc2nc(-c3ccccc3)cs2)o1`, in that order: -4.96%, “inactive” and 8.71%.
For `O=C(O)CC(CC(=O)Nc1ccc2ccccc2n1)c1ccccc1` (centres undefined), in that order: -7.83%, “inactive” and 7.39%.
For the compound `CCOC(=O)c1cccc(OC(=O)CCNC(=O)c2ccc(Cl)cc2)c1`, in experiment [1], the activity change was -36.4% and the outcome was inactive. The activity change in experiment [2] was -3.29%.
For `C[C@H]1CN([C@@H](C)CO)C(=O)CCCn2nncc2CO[C@@H]1CN(C)Cc1ccccc1C(F)(F)F`, in that order: -28.1%, “inactive” and -45.2%.
On the same counts, the results for `Cn1nc(C(=O)Nc2cccc(S(=O)(=O)N3CCCCC3)c2)c2ccccc2c1=O` are -5.66%, “inactive” and -3.97%.
Consider `O=S1(=O)N[C@H](Cc2ccccc2)COc2cc(N3CCSCC3)ccc21`, for which, in experiment [1], the activity change is -14.3% and the outcome was inactive. Also, the activity change in experiment [2] is 12%.
As for `CN(CCOc1ccccc1)S(=O)(=O)c1ccccc1C#N`, in experiment [1], the activity change was -20.9% and the compound was called inactive.
For `CN(C)S(=O)(=O)c1cccc(C(=O)OCC(=O)c2ccc3c(c2)NC(=O)CO3)c1`, in that order: -6.04% and “inactive”.
As for `O=C(COC(=O)C1CC2C=CC1C2)Nc1ccc([N+](=O)[O-])cc1` (centres undefined), the activity change in experiment [1] was -15.1%; in experiment [2], -8.7%. Moreover, the compound was classed as inactive in experiment [1].
As to `C[C@@H]1CN([C@@H](C)CO)C(=O)CCCn2nncc2CO[C@H]1CN(C)C(=O)Nc1cccc(C(F)(F)F)c1`, in experiment [1], the activity change was -2.42% and the outcome was inactive. Also, in experiment [2], the activity change is -7.01%.
For `Fc1cccc(Cc2c(-c3ccco3)nc3c4ccccc4ccn23)c1`, in that order: 3.21%, “inactive” and 15.9%.
On the same counts, the results for `O=C(c1ccccc1)C1Oc2ccccc2C2CC(c3cccs3)=NN12` (centres undefined) are -7.77%, “inactive” and 46.5%.
As to `C=CCSc1cc(C)nc2c(-c3ccccc3)c(C)nn12`, the activity change in experiment [1] is -4.42%; in experiment [2], -3.25%. For the same compound, the call in experiment [1] was inactive.
Regarding `Cc1cc(C)c(OCC(=O)OCC(=O)N2CCc3ccccc3C2)c(C)c1`, in experiment [1], the activity change was -18.4% and the call was inactive. Further, the activity change in experiment [2] is -19.1%.
For `Cc1noc(C)c1NC(=O)Nc1ccc2c(c1)C(=O)N([C@H](C)CO)C[C@H](C)[C@H](CN(C)C(=O)Nc1ccc3c(c1)OCO3)OCCCC[C@@H](C)O2`, in that order: -29.4%, “inactive” and -22.3%.
For `COc1ccccc1NC(=O)CSc1nccn1Cc1ccc(F)cc1`, in that order: -34.2%, “inactive” and -43.9%.
Consider `COc1cc2ccccc2cc1C(=O)NCC(c1cccs1)N(C)C` (centres undefined), for which, in experiment [1], the activity change is -20.3% and the compound was classed as inactive. Also, the activity change in experiment [2] is 10.8%.
For `COc1cccc(NC(=O)N(C)C[C@H]2Oc3ncc(C#Cc4cccnc4)cc3C(=O)N([C@H](C)CO)C[C@H]2C)c1`, in that order: -8.41%, “inactive” and -2.54%.
On the same counts, the results for `O=C(O)CC(CC(=O)Nc1ccc(Oc2ccccc2)cc1)c1ccccc1` (centres undefined) are -38.6%, “inactive” and -21.4%.
Take `Cc1onc(-c2ccccc2Cl)c1C(=O)N1CCN(Cc2ccc3c(c2)OCO3)CC1`: in experiment [1], the activity change is -18.8% and the compound was classed as inactive. Further, in experiment [2], the activity change is -29.8%.
On to `Cc1cc(C)nc(SCCC(=O)Nc2ccccc2Cl)n1`, for which, in experiment [1], the outcome was inactive. In experiment [2], the activity change turned out to be 4.04%.
As to `C=CCNc1ccc2c(c1)OC[C@H](CC(C)C)NS2(=O)=O`, in experiment [1], the activity change is -16.5% and the compound was classed as inactive. In experiment [2], the activity change is -12.1%.
Consider `CCCCCCCNC(=O)c1ccc(N2CCC3(CC2)OCCO3)c([N+](=O)[O-])c1`, for which the figures for the activity change in experiment [1] and in experiment [2] were -71.7% and 33.2%, respectively. Besides, the result in experiment [1] was inactive.
On the same counts, the results for `CCn1nc(C)cc1C(=O)N1CCCC(C(=O)c2ccc3ccccc3c2)C1` (centres undefined) are -3.63%, 3.47% and “inactive”.
Take `CSc1ccccc1C(=O)NCCc1ccc(S(=O)(=O)N2CCCCC2)cc1`: in experiment [1], the activity change was -6.73% and the compound was classed as inactive.
For `CCOc1ncccc1C(=O)OCC(=O)NCCCc1ccccc1`, the results for the activity change in experiment [1] and in experiment [2] were -34.2% and 13.1%, respectively. For the same compound, the result in experiment [1] was inactive.
On the same counts, the results for `Cn1cc(CN2CCCC(C(=O)Nc3cccc(-c4cc5ccccc5[nH]4)c3)C2)cn1` (centres undefined) are -25.9%, -29% and “inactive”.
For `COc1ccccc1CC(=O)NCCCc1ccccc1`, in that order: 0.195%, 28.9% and “inactive”.
On the same counts, the results for `CN1C(=O)c2cc(NC(=O)c3cccc(F)c3)ccc2OC[C@H]2O[C@@H](CC(=O)NCC3CCCCC3)CC[C@@H]21` are -45.8%, -19.3% and “inactive”.
Consider `C[C@H](CO)N1C[C@H](C)[C@H](CN(C)C(=O)Nc2ccc(F)cc2)Oc2c(NC(=O)Nc3ccccc3)cccc2C1=O`, for which the activity change in experiment [1] is -24.1%; in experiment [2], 16.4%. The call in experiment [1] was inactive.
On the same counts, the results for `O=C(Nc1c(S(=O)(=O)c2ccc(Cl)cc2)csc1Br)c1ccccc1Cl` are 9.68%, 8.46% and “inactive”.

The record behind these values is PubChem BioAssay AID977622 (Broad Institute, 2014).
